High-throughput results as filed in PubChem BioAssay.
Shown are actives, neighbours in structure and some others; about 1.1% of the full set was active somewhere.
HSV replic up – enhancers of HSV replication in host cells, fold increase, host cell viability | HSV replication augmentation in cells | maximum fold increase | actives 0.005% (n = 220,000) | AID 1956, 2009; in the data active = maximum fold increase above about 1.5; tested in PC3 cells
Ins promoter up – insulin promoter activators in MIN6 cells, imaging, high-content screening, mouse beta cells; actives 0.3% (n = 190,000); MIN6 insulin promoter-GFP reporter; hits give high values; z-score at 5 µM; AID 1625, 2009;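 active = z-score above 3 at 5 µM with at least 500 cells counted in the well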
INS promoter inh – inhibitors of insulin promoter-driven GFP, primary screen, imaging, TRM-6 cells (human fetal islet line), eGFP reporter, cell count; reporter expression induced with tamoxifen; inhibition, % at 2 µM; AID 1273, 2008; actives 0.9% (n = 130,000);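 active = inhibition above the mean plus 3 SD, with well images judged a real hit on visual review, cut at about 60% in these data, passing the limit was not always enough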
HMGR II inh – inhibitors of E. faecalis class II HMGR, primary screen, biochemical, Enterococcus faecalis; purified E. faecalis HMGR, NADPH absorbance 340 nm kinetic; AID 1066, 2008; actives 0.41% (n = 190,000); inhibition, % at 10 µM; HMG-CoA reductase (Enterococcus faecalis, mvaE);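 active = inhibition above a set limit, the median over all tested compounds plus 3 SD, cut at about 9.5% in these data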;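 note: enzyme runs in reverse so mevalonate oxidation gives rising NADPH absorbance; 0% = complete reaction with DMSO and 100% = background rate lacking mevalonate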
Active calls of the source: *.

How did NS(=O)(=O)c1ccc(NC=C2C(=O)OC3(CCCCC3)OC2=O)cc1 do in these assays?
HSV replic up: inactive; Ins promoter up: 3.8*; INS promoter inh: -33; HMGR II inh: -2

What do the screens show for `CC(=O)c1sc(NC(=O)COc2ccc(C(C)C)c(C)c2)nc1C`?
HSV replic up: inactive; Ins promoter up: 0.27; HMGR II inh: -7

How did COc1ccc(OCC(=O)Nc2ccccc2C(=O)NC(C)C)cc1 do in these assays?
HSV replic up: inactive; Ins promoter up: 0.16; HMGR II inh: -4

What do the screens show for `CC(=O)c1cccc(NC(=O)N2CCCC2C(=O)Nc2ccc3c(c2)OCO3)c1` (centres undefined)?
HSV replic up: inactive; Ins promoter up: -0.17; HMGR II inh: -9

Results for CC(C)(C)c1ccc(NC(=O)N2CCN(c3ccc([N+](=O)[O-])cn3)CC2)cc1 ?
HSV replic up: inactive; Ins promoter up: -0.43

What do the screens show for `CCCc1c(C)[nH]c2ccccc2c1=O`?
HSV replic up: inactive; Ins promoter up: 0.17; INS promoter inh: 71*; HMGR II inh: 0

What do the screens show for `Cc1oc(S(=O)(=O)N(C)C)cc1C(=O)Nc1ccc(Cl)cc1`?
HSV replic up: inactive; Ins promoter up: -1.1

What do the screens show for `O=C(Cc1ccccc1)NS(=O)(=O)c1ccc(N=NN2CCOCC2)cc1`?
HSV replic up: inactive; Ins promoter up: 0.07; HMGR II inh: 1

What do the screens show for `O=c1c2[nH]c3ccc(Br)cc3c2ncn1CCCn1ccnc1`?
HSV replic up: inactive; Ins promoter up: 0.05; INS promoter inh: 79*; HMGR II inh: 1

Results for Cc1cccc(-c2cc(N)n(-c3ccccc3)n2)c1 ?
HSV replic up: inactive; Ins promoter up: 0.07; HMGR II inh: -2

How did CN(CC(=O)NCCc1ccccc1)S(=O)(=O)c1ccccc1 do in these assays?
HSV replic up: inactive; Ins promoter up: -0.73; HMGR II inh: 14*

Results for O=C1CN(C(=O)COc2ncnc3ccccc23)c2ccccc2N1 ?
HSV replic up: inactive; Ins promoter up: 4*; INS promoter inh: 0; HMGR II inh: -2

Results for CCCC/C(C)=N/NC(=O)c1cn(-c2ccccc2)nc1-c1ccccc1 ?
HSV replic up: inactive; Ins promoter up: 1.1; HMGR II inh: 3

How did CCc1ccc(NC(=O)CC2C(=O)Nc3c2c(=O)n(C)c(=O)n3C)cc1 (centres undefined) do in these assays?
HSV replic up: inactive; Ins promoter up: -0.24; INS promoter inh: -3; HMGR II inh: 12*

Results for CSc1nc2ncc(C(=O)O)c(N)n2n1 ?
HSV replic up: inactive; Ins promoter up: 0.53; INS promoter inh: 9; HMGR II inh: -5

How did O=C(O)CCCCCN1C(=O)/C(=C\c2ccc(-c3ccc(Cl)cc3)o2)SC1=S do in these assays?
HSV replic up: inconclusive; Ins promoter up: 4.2*

Results for O=C(COc1cccc([N+](=O)[O-])c1)N/N=C/c1ccco1 ?
HSV replic up: inactive; Ins promoter up: 0.08; HMGR II inh: 9.6*

Results for O=C(NCCOc1ccccc1Cl)C(=O)c1c[nH]c2ccccc12 ?
HSV replic up: inactive; Ins promoter up: -0.28; INS promoter inh: 0; HMGR II inh: 17*

Results for CCOC(=O)c1c(C)[nH]c(C)c1C(=O)CSc1nncs1 ?
HSV replic up: inactive; Ins promoter up: 0.32; INS promoter inh: -24; HMGR II inh: 10*

What do the screens show for `N=c1sccn1CC(=O)NC(=O)NC1CCCC1`?
HSV replic up: inactive; INS promoter inh: 88*; HMGR II inh: -3

What do the screens show for `Cc1ccc(-n2nc(C(=O)O)c(O)cc2=O)cc1`?
HSV replic up: inactive; Ins promoter up: -0.25; INS promoter inh: 24; HMGR II inh: -4

Results for CCOC(=O)C(C)(C)Sc1nc2c(cnn2-c2ccc(Cl)cc2)c(=O)[nH]1 ?
HSV replic up: inactive; Ins promoter up: 2.1; HMGR II inh: -3

How did CCOC(=O)C1CCN(Cc2cn(C)nc2-c2ccc(Oc3ccccc3)cc2)CC1 do in these assays?
HSV replic up: inactive; Ins promoter up: -1.1; HMGR II inh: -6

What do the screens show for `COC(=O)c1ccc(CSc2nc3ccccc3o2)cc1`?
HSV replic up: inactive; Ins promoter up: 1.1; INS promoter inh: 81*; HMGR II inh: 1

Results for CCOc1cc(CC(=O)N[C@@H](CC(C)C)c2ccccc2N2CCCCC2)ccc1C(=O)O ?
HSV replic up: inactive; Ins promoter up: -0.33; HMGR II inh: 3

How did O=C1COc2ccc(C(=O)CSc3nnc(-c4cccs4)n3Cc3ccccc3)cc2N1 do in these assays?
HSV replic up: inactive; Ins promoter up: 0.42; HMGR II inh: -5
